Source: PubChem (National Center for Advancing Translational Sciences (NCATS))
Gal4-VP16 FLuc = Gal4-VP16 reporter inhibition counter-screen. Drosophila S2 Gal4-VP16 UAS-luciferase, luminescence, 20 h. Potency, µM (titrated, usually from 53.6 µM), for inactives: top-dose activity, negative = inhibition, most hits filed as inhibitors. 3.5% of 310,000 active. AID 2546;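 note: Gal4-VP16 expression switched on by copper sulfate through the metallothionein promoter; % is set by controls: 0 for no effect and ±100 for the full control effect; nearly all actives have a fitted effect of over 50% in size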
TGFb SMAD3 inh = blocks TGF-b signaling; Potency, µM (series often up to 46.1 µM), inactives show at the top dose activity, negative = inhibition, actives largely listed as inhibitors; AID 588855; 1.2% of 410,000 active; HepG2 CAGA-GFP TGF-b/SMAD3 reporter, GFP fluorescence, 18 h; TGF-beta stimulated, 500 pg/mL final; note: % is set by controls: 0 for no effect and ±100 for the full control effect; nearly all actives have a fitted effect of over 65% in size
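Using HEPG2 CAGA-GFP reporter cells at 1000 cells/well, we pinned test compounds, stimulated with recombinant TGF-beta (500 pg/mL final) and measured total well GFP after 18 h.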
S2 tox = reduces viability in counter-screen for ATXN expression inhibitors; S2 cells (HEK-293 line with an ATXN2-luciferase reporter) viability, CellTiter-Fluor protease fluorescence, 24 h; 0.49% of 400,000 active; Potency, µM (top dose mostly 56.7 µM), most hits filed as cytotoxic; AID 651635; note: nearly all actives have a fitted effect of over 40% in size
ATXN2 expr inh = inhibitors of ATXN2 expression; HEK-293 ATXN2-luciferase reporter, luminescence, 24 h; Potency, µM (series often up to 57 µM), inactives show at the highest dose activity change, negative = inhibition, usual class: inhibitors; 0.72% of 360,000 active; AID 1745845; note: % is set by controls: 0 for no effect and ±100 for the full control effect; nearly all actives have a fitted effect of over 55% in size
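ATXN2-luciferase reporter cells (luciferase flanked by upstream and downstream ATXN2 gene portions) were treated 24 h at 37 °C with compounds at up to 57 uM. SteadyGlo luminescence gave expression; GF-AFC fluorescence gave viability.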
HepG2 tox = HepG2 cytotoxicity, counter-screen for TGF-b inhibitors | HepG2 CAGA-GFP viability, ATP luminescence, 18 h | Potency, µM (top dose mostly 46.1 µM), for inactives: at the highest dose activity change, negative = cytotoxicity, hits mostly cytotoxic | 0.76% of 410,000 active | AID 588856
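CellTiter-Glo luminescence gave cytotoxicity after 18 hours at 37 degrees C. The cells were HepG2 CAGA-GFP in 1% FBS DMEM, stimulated with 500 pg/mL TGF-beta after compound addition. %Activity was normalised to no-cell wells (complete cell-killing) and DMSO (no toxicity), and curves were fitted and classified.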
RORgamma inh = inhibitors of mouse ROR gamma transcriptional activity; Drosophila S2 Gal4-RORgamma UAS-luciferase reporter, 20 h; Potency, µM (highest dose often 53.6 µM), inactives show at the top dose activity change, negative = inhibition, most hits filed as inhibitors; AID 2551; 5.4% of 310,000 active; note: % is set by controls: 0 for no effect and ±100 for the full control effect; nearly all actives have a fitted effect of over 60% in size
Target sequence (P51450 whole entry, looked up, the tested form may be a part): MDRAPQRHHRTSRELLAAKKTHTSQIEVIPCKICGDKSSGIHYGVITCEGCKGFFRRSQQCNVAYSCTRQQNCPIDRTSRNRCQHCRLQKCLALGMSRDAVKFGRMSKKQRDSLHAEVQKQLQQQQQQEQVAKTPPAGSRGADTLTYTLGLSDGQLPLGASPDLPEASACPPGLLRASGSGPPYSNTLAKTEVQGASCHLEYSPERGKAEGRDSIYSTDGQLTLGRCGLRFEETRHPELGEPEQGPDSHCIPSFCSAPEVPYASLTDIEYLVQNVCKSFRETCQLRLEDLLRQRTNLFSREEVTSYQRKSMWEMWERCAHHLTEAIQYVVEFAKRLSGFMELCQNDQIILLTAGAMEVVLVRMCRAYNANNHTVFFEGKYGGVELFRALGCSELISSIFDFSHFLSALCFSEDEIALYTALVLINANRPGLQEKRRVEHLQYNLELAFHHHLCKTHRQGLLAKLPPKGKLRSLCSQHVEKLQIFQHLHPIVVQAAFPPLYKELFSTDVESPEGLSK
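Stably transfected Drosophila Schneider cells are the test system, with ROR gamma fused to Gal4 and luciferase under UAS control; luminescence is read after 20 hr of 700 uM copper sulfate induction at ambient temperature.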
* hit, by the source's call; i = inactive; ? = inconclusive; · = not tested or not shown; [ ] = another dose, or the depositor's remark. The list is not random: actives were taken first. Their share in the collection is about 6.3%. Calls come from the whole dose curve; as a rule, active = well fitted curve in the direction sought with a large enough effect; inconclusive = small, poorly fitted or top-dose-only effect, or another doubt; inactive = no such curve, though single readings can be large; an effect the other way counts as inactive or inconclusive. Potency is the fitted concentration of half-maximal effect.

SMILES | Gal4-VP16 FLuc | TGFb SMAD3 inh | S2 tox | ATXN2 expr inh | HepG2 tox | RORgamma inh
COc1ccc(-c2csc(CCn3nc(C)cc3C)n2)cc1 | ? | ? | i | 1.6% | -0.5% | 10µM*
CCc1cnc2c(c1SCC(=O)Nc1ccc(C(=O)OC)cc1)c(=O)n(C)c(=O)n2C | · | -0.7% | ? | 0.9% | 0.8% | ·
CNC(=S)N1N=C(c2ccc(C)cc2)CC1c1ccc(OC)cc1 (stereo not drawn) | -29.3% | 16.2% | i | 5.3% | 3.5% | 11.2µM*
COc1ccccc1NC(C)=O | -0.5% | 5.6% | i | 1.1% | 34.0% | -14.9%
Cn1c(SCC(=O)Nc2cc(Cl)cc(Cl)c2)nnc1-c1ccc2nonc2c1 | -0.1% | ? | ? | 31.6µM* | -58.7% | -15.3%
N#Cc1ccc(C(=O)Nc2ccc3c(c2)N(C2CCCC2)C(=O)c2ccccc2S3)cc1 | · | 5.62µM* | i | -0.7% | -7.6% | ·
O=C(N/N=C/c1ccco1)C1COc2ccccc2O1 (stereo not drawn) | 12.2% | 2.4% | i | -13.7% | -1.0% | -2.3%
COc1cc([C@@H]2c3cc4c(cc3[C@@H](O)[C@H]3COC(=O)[C@H]23)OCO4)cc(OC)c1O[Si](C)(C)C(C)(C)C | 4.1% | ? | · | ? | -117.9% | ?
CC(C)(C)c1nnc(N/N=C/c2ccc(Br)cc2)n(N)c1=O | 2.82µM* | -0.7% | ? | 6.9% | -29.4% | 2.82µM*
Cc1cc(C)c2cccnc2c1O | · | 3.16µM* | · | · | -56.2% | ·
C=C1C=C(C(F)F)n2ncc(C(=O)NCc3ccccc3OC)c2N1 | · | 0.0% | · | · | -1.0% | ·
Cc1ccc(N2CCN(c3nc4ccccc4n4nnnc34)CC2)c(C)c1 | · | · | · | · | -30.8% | ·
C/C(=N\Nc1nccnc1Cl)c1c(F)c(F)c(F)c(F)c1F | ? | 1.6% | i | 5.0% | -17.4% | 8.91µM*
CCN(C(=S)Nc1cccc2ccccc12)c1ccccc1 | · | -16.9% | i | · | -29.1% | ·
Cc1ccc(NC(=S)NNC(=S)Nc2ccc(C)cc2C)cc1 | -11.8% | -18.8% | i | -0.3% | -26.1% | -41.8%
COc1ccc(NC(=O)CCS(=O)(=O)c2ccc3c(c2)NC(=O)C(C)S3)cc1OC (stereo not drawn) | -5.1% | 11.0% | i | -10.2% | -10.5% | 3.1%
Cc1ccc(NC(=S)NCCSc2ccc(Cl)cc2)c(C)c1 | 1µM* | 0.0% | i | -8.2% | 0.1% | 0.794µM*
CCc1nnc(NC(=O)c2ccc(S(=O)(=O)N(CCOC)CCOC)cc2)o1 | 6.31µM* | -17.5% | i | -12.1% | -18.6% | 2.24µM*
O=C(N/N=C/c1cn(-c2ccccc2)nc1-c1ccc(F)cc1)c1ccc(Br)o1 | 2.51µM* | -13.8% | i | 6.8% | 3.5% | 1.78µM*
Cc1ccc(C)c(Nc2nc3nonc3nc2N2CCOCC2)c1 | 0.0% | ? | ? | -8.7% | 1.5% | -21.5%
COc1ccc(N2N=NN(C(C)C)C2=C(Cl)c2nnnn2-c2ccc(OC)cc2)cc1 | · | ? | i | 29.5% | -58.7% | ·
O=C(CCCN1C(=O)/C(=C/c2cccc(Br)c2)SC1=S)Nc1cccnc1 | -9.1% | ? | ? | ? | -3.0% | 14.1µM*
COC(=O)c1c(OCc2ccccn2)cc(=O)n2c1CCN(C(=O)c1cc(C(C)C)nn1C)CC2 | · | · | i | · | · | ·
O=C1Cc2ccccc2C(c2ccc(Cl)cc2)N1 (stereo not drawn) | 3.3% | -1.5% | i | -3.5% | 0.8% | 1.5%
C=CCN(C)NC(=S)Nc1ccccc1 | 10µM* | 21.7% | i | -10.8% | 25.3% | 5.01µM*
SMILES | Gal4-VP16 FLuc | TGFb SMAD3 inh | S2 tox | ATXN2 expr inh | HepG2 tox | RORgamma inh
CC(=O)Oc1cc(OC(C)=O)c2c(=O)cc(-c3ccc(OC(C)=O)c(OC(C)=O)c3)oc2c1 | 35.5µM* | · | · | · | · | ?
Cc1c(C(=O)NCCc2ccc(Cl)cc2)sc2nc3n(c(=O)c12)CCCC3 | · | · | · | · | -26.9% | ·
O=C(Nc1ccccc1C(F)(F)F)c1noc2c1CCCC2 | · | 0.5% | i | 38.8% | -8.9% | ·
CCC(=O)NCCCC[C@H](NC(=O)OCc1ccccc1)C(=O)Nc1ccc2c(C)cc(=O)oc2c1 | 13.1% | · | · | · | · | -12.7%
CCC(=O)c1ccc2c(c1)N(CCCN1CCN(CCO)CC1)c1ccccc1S2 | -28.0% | · | · | · | · | ?
COCCCNC(=O)c1cnc2sc(N3CCCCCC3)nn2c1=O | · | 0.0% | · | · | 4.4% | ·
CCCCN1CC(c2nc3ccccc3n2CCCCOc2c(C)cccc2C)CC1=O (stereo not drawn) | · | ? | ? | 22.4µM* | -118.0% | ·
Cc1ccc2c(c1)c1c(n2CC(O)Cn2nc(C)c(Br)c2C)CCCC1 (stereo not drawn) | ? | ? | i | -22.6% | 20µM* | 12.8%
NC(CCc1ccccc1)c1csc(NC(=O)Nc2cccc(Cl)c2)n1 (stereo not drawn) | · | ? | 28.2µM* | 20µM* | 15.8µM* | ·
CCOC(=O)N1CCC(N(CCN(C)C)C(=S)Nc2cc(Cl)cc(Cl)c2)CC1 | ? | -3.8% | i | -2.4% | -0.9% | 10µM*
CN(C)c1ccc(/C=C/c2ccnc3ccc([N+](=O)[O-])cc23)cc1 | · | -3.0% | · | · | -1.0% | ·
O=C(CSc1nc(NS(=O)(=O)c2ccccc2)cc(=O)[nH]1)Nc1ccc(Cl)cc1 | -18.4% | 0.7% | i | -26.2% | -27.3% | -30.4%
COCCNc1nnc(SCC(=O)c2ccc3c(c2)OCO3)s1 | -4.0% | 13.7% | i | -1.0% | -22.2% | -7.9%
S=c1[nH]nc(COc2ccccc2)n1/N=C/c1cccnc1 | ? | -3.1% | i | -10.7% | -0.5% | -56.0%
COc1cccc(CNC(=O)c2c(OC)cc(=O)n3c2CCN(C(=O)c2ccccc2Cl)CC3)c1 | · | · | i | · | · | ·
Cc1ccc(C)c(-c2nn(CC(=O)Nc3cc(F)ccc3F)c(=O)c3c2CCCC3)c1 | · | ? | ? | -36.6% | -49.4% | ·
CC(=O)Nc1ccc(S(=O)(=O)/N=C2\C(=O)c3ccccc3C([O-])=C2n2cc[n+](-c3ccccn3)c2)cc1 | 3.5% | ? | ? | · | -131.0% | -8.8%
O=C(NC1=NCCS1)c1cc(-c2ccc(-c3ccccc3)cc2)nc2ccccc12 | 5.01µM* | -1.4% | · | 14.7%[11.3 µM] | 1.1% | 3.55µM*
CN(C)CCNc1ccc(CO)c2oc3ccc(O)cc3c(=O)c12 | · | ? | 26.7µM* | 21.2µM* | -27.2% | ·
CCn1nnnc1Sc1nc(C)nc2scc(-c3ccccc3)c12 | · | 14.4% | · | · | 14.6% | ·
Cc1cc(C)c(C#N)c(SCCS(=O)(=O)Cc2ccc(Cl)cc2)n1 | -16.2% | 14.1µM* | i | -15.7% | -5.1% | 15.3%
CCCCc1ccc(NC(=S)NCc2cccnc2)cc1 | ? | ? | i | -18.6% | -8.3% | ?
COc1ccc(S(=O)(=O)N2CCCOC2CNC(=O)C(=O)NCCc2ccco2)cc1C (stereo not drawn) | -4.7% | -26.7% | ? | -6.1% | -0.1% | -40.4%
CC(=O)Nc1ccc(NC(=S)NC(=O)C2CC2)cc1 | -2.0% | 45.4% | i | 10.7% | 2.7% | -4.5%
CNC(=O)CN(c1ccc(C23CC4CC(CC(C4)C2)C3)cc1)S(C)(=O)=O | -16.6%[10 µM] | -18.4% | i | -6.6%[11.3 µM] | -9.2% | -24.1%
